Test results from PubChem BioAssay (NCATS).
Unmarked numbers belong to inactive results. Records with an inconclusive call do not appear. Where a call stands in place of a potency, no number is given. Activity calls are given as the source filed them. Calls come from the whole dose curve; as a rule, active = well fitted curve in the direction sought with a large enough effect; inconclusive = small, poorly fitted or top-dose-only effect, or another doubt; inactive = no such curve, though single readings can be large; an effect the other way counts as inactive or inconclusive.

Key:
[1] = system: Zika virus NS2B-NS3 protease (unlinked); experiment: Optimization of GU AMC qHTS for Zika virus inhibitors: Unlinked NS2B-NS3 protease assay (AID 1347151); note: series mostly up to about 52 µM; nearly all actives have a fitted effect of over 80% in size
Method in brief: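 Percent inhibition is derived from the 15-min change in AMC fluorescence, normalized against no-inhibitor and no-enzyme controls, then fitted to a 4-parameter Hill curve. Aprotinin was the intraplate control.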

[2] = molecular target: Lysine-specific demethylase 5B (Homo sapiens) (UniProt Q9UGL1); experiment: Optimization screen for KDM5B Histone Demethylases FDH coupled qHTS against the LOPAC library (AID 1347166)
Chain of Lysine-specific demethylase 5B (Homo sapiens) (Q9UGL1 whole entry, looked up): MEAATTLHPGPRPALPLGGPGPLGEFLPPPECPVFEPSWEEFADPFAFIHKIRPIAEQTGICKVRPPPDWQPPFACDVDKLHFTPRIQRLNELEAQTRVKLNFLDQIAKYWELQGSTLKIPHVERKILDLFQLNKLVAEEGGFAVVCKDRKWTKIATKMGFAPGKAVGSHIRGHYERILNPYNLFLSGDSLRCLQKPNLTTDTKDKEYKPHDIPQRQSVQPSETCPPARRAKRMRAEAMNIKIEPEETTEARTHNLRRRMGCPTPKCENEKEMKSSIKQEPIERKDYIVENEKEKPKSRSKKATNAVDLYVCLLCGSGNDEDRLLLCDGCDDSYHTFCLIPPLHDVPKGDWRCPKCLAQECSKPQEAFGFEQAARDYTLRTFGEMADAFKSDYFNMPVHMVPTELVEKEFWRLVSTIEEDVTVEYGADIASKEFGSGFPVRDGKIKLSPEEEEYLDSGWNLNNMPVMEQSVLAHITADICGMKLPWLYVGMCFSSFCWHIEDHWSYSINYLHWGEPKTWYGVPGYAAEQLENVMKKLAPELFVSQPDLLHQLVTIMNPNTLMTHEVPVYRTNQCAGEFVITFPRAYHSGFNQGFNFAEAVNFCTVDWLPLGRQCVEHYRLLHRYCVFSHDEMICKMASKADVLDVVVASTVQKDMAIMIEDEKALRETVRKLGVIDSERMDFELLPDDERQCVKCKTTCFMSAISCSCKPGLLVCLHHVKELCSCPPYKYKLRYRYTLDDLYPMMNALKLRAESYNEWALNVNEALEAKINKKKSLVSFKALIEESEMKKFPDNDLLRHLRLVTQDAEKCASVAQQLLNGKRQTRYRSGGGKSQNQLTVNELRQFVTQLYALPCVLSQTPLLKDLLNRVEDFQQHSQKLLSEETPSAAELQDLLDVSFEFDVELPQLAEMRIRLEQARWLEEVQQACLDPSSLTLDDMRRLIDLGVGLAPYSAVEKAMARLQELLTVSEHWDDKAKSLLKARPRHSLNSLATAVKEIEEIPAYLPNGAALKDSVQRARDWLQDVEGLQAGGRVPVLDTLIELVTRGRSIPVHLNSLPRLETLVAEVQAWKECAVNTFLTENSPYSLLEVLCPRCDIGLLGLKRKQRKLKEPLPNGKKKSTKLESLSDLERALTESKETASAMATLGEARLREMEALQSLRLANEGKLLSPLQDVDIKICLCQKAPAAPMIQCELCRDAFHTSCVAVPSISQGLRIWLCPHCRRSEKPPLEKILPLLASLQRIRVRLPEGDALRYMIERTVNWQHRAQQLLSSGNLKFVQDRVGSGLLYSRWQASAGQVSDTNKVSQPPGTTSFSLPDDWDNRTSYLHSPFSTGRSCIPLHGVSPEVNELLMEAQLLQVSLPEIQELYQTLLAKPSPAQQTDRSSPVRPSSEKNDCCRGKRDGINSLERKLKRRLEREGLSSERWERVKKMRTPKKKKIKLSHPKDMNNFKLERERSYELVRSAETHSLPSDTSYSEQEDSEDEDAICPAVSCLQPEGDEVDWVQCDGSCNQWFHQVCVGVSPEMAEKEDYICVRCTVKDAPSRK
Method in brief: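 KDM5BDeltaAP (200nM final) in 50mM HEPES pH 7.5, 0.01% Tween-20 was preincubated with compound for 10 min at room temperature. A substrate mix of 12.5uM H3K4Me3, 25uM a-ketoglutarate, ascorbate, Fe2+, NAD+ and formaldehyde dehydrogenase was then added. NADH fluorescence (340/450 nm) was read initially and after 30 min.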

[3] = qHTS to identify inhibitors of the type 1 interferon - major histocompatibility complex class I in skeletal muscle: primary screen against the NCATS LOPAC collection (AID 1347405);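 note: human myoblasts with HiBiT tag on endogenous HLA-B stimulated by IFN-beta; lytic HiBiT luminescence reporting HLA-B protein level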
Method in brief: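 First, engineered myoblasts carrying HLA-B-HiBiT were seeded in medium lacking dexamethasone with 4 ng/ml IFN-beta. After 1 hr, compounds were pinned in (top 46 uM final, 7 points). After 24 hrs at 37 C, luminescence was measured following 10 min lysis.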

[4] = qHTS for inhibitors of adenylyl cyclases using a fission yeast platform: a pilot screen against the NCATS LOPAC library (AID 1347410)
Method in brief: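 Growth medium went into the plates first, then compounds were pinned (final up to 57 µM), then CHP2027 yeast were added. Plates were incubated overnight (18 h) at 30C in the dark, and GFP was measured by laser scanning cytometry.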

[5] = system: Zika virus NS2B-NS3 protease; experiment: Primary screen GU AMC qHTS for Zika virus inhibitors (AID 1347154); note: nearly all actives have a fitted effect of over 70% in size; note: potency is the fitted concentration of half-maximal effect
Method in brief: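 Unlinked Zika NS2B hydrophilic domain–NS3 protease complex at 25 nM in 10 mM Tris-HCl pH 8.0, 0.01% Tween 20, with an AMC peptide substrate. Fluorescence change (340/450 nm) over 15 min at room temperature, normalized to controls, fitted to 4-parameter Hill.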

[6] = molecular target: Furin (Homo sapiens) (UniProt P09958); experiment: Furin counterscreen qHTS for Zika virus inhibitors (AID 1347149); note: nearly all actives have a fitted effect of over 70% in size; note: potency is the fitted concentration of half-maximal effect;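 for activity change, negative = inhibition: purified recombinant full-length human furin enzyme at 5 nM; fluorescence gain from furin cutting a BOC-RVRR-AMC peptide substrate over 15 min; top concentration of the series differs between compounds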
Chain of Furin (Homo sapiens) (P09958 whole entry, looked up): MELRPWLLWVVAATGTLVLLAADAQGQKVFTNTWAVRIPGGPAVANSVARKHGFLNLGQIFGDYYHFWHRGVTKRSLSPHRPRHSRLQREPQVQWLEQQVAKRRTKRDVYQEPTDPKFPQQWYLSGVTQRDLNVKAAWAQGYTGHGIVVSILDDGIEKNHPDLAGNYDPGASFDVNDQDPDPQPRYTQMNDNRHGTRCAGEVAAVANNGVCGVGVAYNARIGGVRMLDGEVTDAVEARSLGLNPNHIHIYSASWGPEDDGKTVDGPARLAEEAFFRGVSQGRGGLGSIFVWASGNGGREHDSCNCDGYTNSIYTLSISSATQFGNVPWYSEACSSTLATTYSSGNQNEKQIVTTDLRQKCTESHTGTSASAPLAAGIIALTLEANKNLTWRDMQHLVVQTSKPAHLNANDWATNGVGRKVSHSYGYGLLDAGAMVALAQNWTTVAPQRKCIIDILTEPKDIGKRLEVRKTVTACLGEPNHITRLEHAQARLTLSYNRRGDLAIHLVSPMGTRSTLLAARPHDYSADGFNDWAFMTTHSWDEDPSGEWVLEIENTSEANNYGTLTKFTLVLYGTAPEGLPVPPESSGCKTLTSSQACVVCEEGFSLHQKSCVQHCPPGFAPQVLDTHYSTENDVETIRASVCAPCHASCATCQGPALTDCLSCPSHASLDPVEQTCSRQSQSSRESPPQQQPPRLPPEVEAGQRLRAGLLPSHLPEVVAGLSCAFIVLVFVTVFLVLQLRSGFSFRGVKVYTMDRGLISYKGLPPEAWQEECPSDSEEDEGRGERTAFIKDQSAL
Method in brief: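 Counterscreen measures cleavage of 2 microM BOC-RVRR-AMC, below its ~15 microM Km, by 5 nM full-length human furin at pH 7.0 after a 15-min compound preincubation. Inhibition derives from the 15-min fluorescence increase at 37C.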

[7] = system: Zika virus NS2B-NS3 protease (linked construct); experiment: Confirmatory screen NINDS AMC qHTS for Zika virus inhibitors (AID 1347152); settings: Purified linked NS2B-NS3, AMC substrate fluorescence; note: potency is the fitted concentration of half-maximal effect; nearly all actives have a fitted effect of over 70% in size
Method in brief: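 In this dose-response qHTS, AMC release from 10 microM Bz-Nle-KRR-AMC by 1 nM linked protease is measured over 15 minutes (about 20% conversion) at pH 8.0. Percent inhibition is fitted to a 4-parameter Hill curve.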

[8] = system: Zika virus NS2B-NS3 protease (unlinked complex); experiment: Confirmatory screen GU AMC qHTS for Zika virus inhibitors (AID 1347153); settings: Recombinant NS2B-NS3 protease, AMC substrate fluorescence;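 note: enzyme at 25 nM with substrate at 10 µM below its Km of 18.3 µM; potency is the fitted concentration of half-maximal effect; nearly all actives have a fitted effect of over 70% in size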
Method in brief: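 Unlinked NS2B-NS3 complex (25 nM) in 10 mM Tris-HCl pH 8.0, 0.01% Tween 20 preincubated 15 min with compound, then 10 microM Bz-Nle-KRR-AMC (Km 18.3 µM). Fluorescence change over 15 min, normalized, Hill-fitted.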

[9] = ZIKV-mCherry secondary qHTS for Zika virus inhibitors (AID 1347158); note: top concentration of the series differs between compounds
Method in brief: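 Compounds were tested in Vero monkey kidney cells infected with recombinant mCherry-expressing Zika virus at MOI 1 for 48-72 h at 37 °C. Fixed cells were nuclear-stained and imaged, and infection rate was taken as the fraction of mCherry-positive cells.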

[10] = Confirmatory screen NINDS Rhodamine qHTS for Zika virus inhibitors (AID 1347161); note: potency is the fitted concentration of half-maximal effect; nearly all actives have a fitted effect of over 60% in size
Method in brief: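 Kinetic fluorescence (Ex 480 nm, Em 540 nm) over 15 min with 1.5 microM Rhodamine110 peptide and 25 nM linked protease.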

[11] = Vero cells viability qHTS for Zika virus inhibitors (AID 1347167)
Method in brief: (§1)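 qHTS titration; 24-48 h compound exposure, 37 degrees C/5% CO2; DMEM, 4% FBS; CellTiter Glo ATP luminescence.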

[12] = HepG2 cells viability qHTS for Zika virus inhibitors (AID 1347168); note: potency is the fitted concentration of half-maximal effect
Method in brief: as §1

[13] = qHTS to identify inhibitors of the type 1 interferon - major histocompatibility complex class I in skeletal muscle: primary screen against the NCATS Pharmaceutical Collection (AID 1347407);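 note: luminescence of HiBiT knocked into endogenous HLA-B as interferon-induced MHC class I level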
Method in brief: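 Cells were seeded with 4 ng/ml IFN-beta, incubated 1 h, then dosed with compounds over eight 1:5 steps up to 46 uM final. After 24 h at 37 C, HiBiT lytic reagent was added and luminescence read after 10 min lysis in the dark.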

[14] = Tertiary RLuc qRT-PCR qHTS assay for Zika virus inhibitors (AID 1347169); note: potency is the fitted concentration of half-maximal effect; nearly all actives have a fitted effect of over 55% in size
Method in brief: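 Orthogonal cell-based infection assay using recombinant ZIKV-RLuc (Cambodian) in Vero cells; compound added prior to virus at MOI 1-2. Incubation lasts 48-72 hrs at 37 degrees C before live-cell Renilla substrate is added and luminescence measured.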

[15] = system: Zika virus NS2B-NS3 protease (linked); experiment: 384 well plate NINDS AMC confirmatory qHTS for Zika virus inhibitors (AID 1347163); note: potency is the fitted concentration of half-maximal effect; nearly all actives have a fitted effect of over 50% in size
Method in brief: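 Fluorescence at 355/460 nm was read after 25 minutes of cleavage of 30 microM Ac-VKTGKR-AMC at room temperature, in the dark. Before substrate addition, compounds (up to 1 mM final) sat ~15 minutes with 5, 30 or 60 nM linked protease. Signals were normalized to no-enzyme and no-inhibitor wells.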

[16] = system: Zika virus NS2B-NS3 protease (linked construct); experiment: 384 well plate NINDS Rhodamine confirmatory qHTS for Zika virus inhibitors (AID 1347164); settings: rhodamine-110 peptide substrate fluorescence; note: potency is the fitted concentration of half-maximal effect; nearly all actives have a fitted effect of over 65% in size
Method in brief: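 Compounds are incubated about 15 minutes with linked protease (5, 30 or 60 nM final). Rhodamine 110-tagged Ac-LKRR substrate (10 microM final) is added and fluorescence measured after 25 minutes.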

For CCOC(=O)[C@H](CCc1ccccc1)N[C@@H](C)C(=O)N1[C@H](C(=O)O)C[C@H]2CCCC[C@@H]21, the outcome [1] was “inactive”, the outcome [2] was “inactive” and the outcome [3] was “inactive”. For the same compound, the outcome [4] was “inactive”.
In the case of NCCNc1cccc2ccccc12, the Potency [5] is reported as 14.4 µM (active).
With CC1(COc2ccc(CC3SC(=O)NC3=O)cc2)CCCCC1 (stereo not given) the Potency [6] was “inactive”, the Potency [7] was 19.2 µM (active) and the Potency [8] was 21.5 µM (active). The activity change, negative = inhibition [5] was 6.2% [at 6.83 µM], the outcome [9] was “inactive” and the Potency [10] was 3.11 µM (active). The outcome [11] was “inactive”, the Potency [12] was “inactive” and the Potency [13] was “inactive”.
With c1ccc(CC2=NCCN2)cc1 the Potency [5] was “inactive”.
For O=C1C(CCS(=O)c2ccccc2)C(=O)N(c2ccccc2)N1c1ccccc1 (stereo not given), the Potency [5] was “inactive”.
For CC(C)(C)NC[C@H](O)COc1nsnc1N1CCOCC1, the outcome [1] was “inactive”, the Potency [5] was “inactive” and the outcome [2] was “inactive”. For the same compound, the outcome [3] was “inactive”, the Potency [13] was “inactive” and the outcome [4] was “inactive”.
In the case of CCc1oc2ccccc2c1C(=O)c1cc(I)c(O)c(I)c1, the Potency [5] is reported as 28.7 µM (active).
In the case of C=C[C@H]1CN2CC[C@H]1C[C@@H]2[C@@H](O)c1ccnc2ccc(OC)cc12, the Potency [5] is reported as “inactive”.
In the case of NC(N)=NCc1cccc(I)c1, the outcome [1] is reported as “inactive”, the outcome [2] is reported as “inactive” and the outcome [3] is reported as “inactive”. The outcome [4] was “inactive”.
In the case of O[C@@H](c1cc(C(F)(F)F)nc2c(C(F)(F)F)cccc12)[C@H]1CCCCN1, the Potency [6] is reported as “inactive”, the outcome [1] is reported as “inactive” and the Potency [5] is reported as “inactive”. For the same compound, the outcome [11] was “inactive”, the Potency [12] was 20.8 µM (active) and the Potency [14] was 9.3 µM (active).
With CCc1oc2ccccc2c1C(=O)c1cc(Br)c(O)c(Br)c1 the Potency [6] was 24.1 µM (active), the Potency [7] was 9.61 µM (active) and the Potency [8] was 17.1 µM (active). For the same compound, the Potency [5] was 10.6 µM (active), the Potency [10] was 1.75 µM (active) and the Potency [15] was 79.4 µM (active). For the same compound, the Potency [16] was 28.2 µM (active) and the outcome [11] was “inactive”.
With COc1ccc(CN(CCN(C)C)c2ncccn2)cc1 the Potency [5] was “inactive”.
For O=C1OC2(c3ccccc31)c1cc(Br)c(O)c(Br)c1Oc1c2cc(Br)c(O)c1Br, the Potency [5] was “inactive”.
For C[N+]1(CC2COC(c3ccccc3)(C3CCCCC3)O2)CCCCC1 (stereo not given), the Potency [5] was “inactive”.
